Legend:
Experiment in all cases: PBM binding z-score (relative to random genomic background probes); higher = stronger binding; sequences stand for … in GC…GCGATTGACAGCGTAGAATGAAGG
[1] = tested on: FXR:RXRa (NR concentration 270 nM, RXRa partner concentration 90 nM)
Procedure, shortened: (§1)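 Antibodies against each partner of ligand-free nuclear receptor dimers (one per run) detected binding on custom Agilent 4×180K protein-binding microarrays after 1 h incubation. The double-stranded probes had 34-nt variable regions carrying direct-repeat seeds, single-nucleotide variants, half-site ablations and random human genomic background sequences. Binding z-scores, from regression-normalized fluorescence, use the random background probes as reference.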

[2] = tested on: LXRa:RXRa (NR concentration 270 nM, RXRa partner concentration 90 nM)
Procedure, shortened: as §1

[3] = tested on: LXRa homodimer (NR concentration 270 nM)
Procedure, shortened: as §1

[4] = tested on: LXRb:RXRa (NR concentration 270 nM, RXRa partner concentration 90 nM)
Procedure, shortened: as §1

[5] = tested on: LXRb homodimer (NR concentration 270 nM)
Procedure, shortened: as §1

[6] = tested on: PPARa:RXRa (NR concentration 270 nM, RXRa partner concentration 90 nM)
Procedure, shortened: as §1

[7] = tested on: PPARg:RXRa (NR concentration 180 nM, RXRa partner concentration 90 nM)
Procedure, shortened: as §1

[8] = tested on: PPARg:RXRa 270nM:90nM, anti-RXR (NR concentration 270 nM, RXRa partner concentration 90 nM)
Procedure, shortened: as §1

[9] = tested on: PPARg:RXRa 30nM:10nM, anti-RXR (NR concentration 30 nM, RXRa partner concentration 10 nM)
Procedure, shortened: as §1

[10] = tested on: PPARg:RXRa 90nM:30nM, anti-RXR (NR concentration 90 nM, RXRa partner concentration 30 nM)
Procedure, shortened: as §1

[11] = tested on: PPARg:RXRa DBDmut IVT, anti-RXR (DBD mutation: RXRa K156A/R161A, NR concentration 270 nM, RXRa partner concentration 90 nM)
Procedure, shortened: as §1

[12] = tested on: PPARg:RXRa IVT, anti-PPARg (NR concentration 270 nM, RXRa partner concentration 90 nM)
Procedure, shortened: as §1

[13] = tested on: PPARg DBDmut:RXRa IVT, anti-PPARg (DBD mutation: PPARg1 K132A/R137A, NR concentration 270 nM, RXRa partner concentration 90 nM)
Procedure, shortened: as §1

[14] = tested on: PPARg DBDmut IVT, anti-PPARg (DBD mutation: PPARg1 K132A/R137A, NR concentration 270 nM)
Procedure, shortened: as §1

[15] = tested on: PPARg homodimer (NR concentration 180 nM)
Procedure, shortened: as §1

[16] = tested on: PXR:RXRa (NR concentration 270 nM, RXRa partner concentration 90 nM)
Procedure, shortened: as §1

[17] = tested on: PXR homodimer (NR concentration 270 nM)
Procedure, shortened: as §1

[18] = tested on: RARa:RXR (NR concentration 270 nM, RXRa partner concentration 90 nM)
Procedure, shortened: as §1

[19] = tested on: RARa homodimer (NR concentration 270 nM)
Procedure, shortened: as §1

[20] = tested on: RARb:RXRa (NR concentration 270 nM, RXRa partner concentration 90 nM)
Procedure, shortened: as §1

| Sequence | PBM binding z-score [1] | PBM binding z-score [2] | PBM binding z-score [3] | PBM binding z-score [4] | PBM binding z-score [5] | PBM binding z-score [6] | PBM binding z-score [7] | PBM binding z-score [8] | PBM binding z-score [9] | PBM binding z-score [10] | PBM binding z-score [11] | PBM binding z-score [12] | PBM binding z-score [13] | PBM binding z-score [14] | PBM binding z-score [15] | PBM binding z-score [16] | PBM binding z-score [17] | PBM binding z-score [18] | PBM binding z-score [19] | PBM binding z-score [20] |
| --- | --- | --- | --- | --- | --- | --- | --- | --- | --- | --- | --- | --- | --- | --- | --- | --- | --- | --- | --- | --- |
| TTTTGTAGATCAACAGGAGGTTAAGAAAGATCGA | 0.519 | 1.38 | 0.44 | 1.16 | 0.116 | 1.7 | 0.596 | 1.25 | 1.03 | 1.29 | 1.26 | 1.98 | 1.18 | 1.43 | 0.903 | 0.932 | 0.512 | 1.34 | 1.05 | 0.73 |
| CAAACCAGGTCAAGGTCAAAGTCGGTTTGTGCCA | 7.11 | 5.98 | 4.41 | 5.17 | 1.73 | 6.28 | 7.8 | 7.07 | 4.62 | 6.61 | 6.42 | 7.16 | 2.64 | 2.41 | 4.71 | 5.84 | 2.63 | 6.02 | 2.21 | 5.38 |
| TTACCAAGGTGAGCTGAGGTCGTTAATCCAACTC | 1.47 | 0.747 | -0.294 | 0.852 | -1.14 | 1.4 | 0.0208 | 0.655 | 0.0433 | 0.306 | 1.09 | 1.7 | -0.772 | -1.04 | -0.219 | 4.5 | 0.182 | 1.51 | -0.951 | 1.59 |
| ATATGTAGGTTACATCCGGGTGATTCAGGCTATG | 0.452 | 4.47 | 0.517 | 1.64 | 0.268 | 3.54 | 5.24 | 4.39 | 1.74 | 3.56 | 6.76 | 7.32 | 2.76 | 2.26 | 1.49 | 0.723 | 0.414 | 0.999 | 0.428 | 1.05 |
| AGCATGAGGTTAAGATCAGGGAAACAGAATACAT | 1.97 | 2.02 | 0.07 | 1.75 | 0.151 | 3.06 | 1.14 | 1.04 | 0.357 | 0.819 | 0.0322 | 0.624 | 0.52 | -0.142 | 0.333 | 1.23 | 0.477 | 2.07 | 0.813 | 2.02 |
| TCTGCTCGGTCAACGATGGTCAGCTAATCTGCTA | 0.568 | 0.372 | -0.251 | -0.449 | -0.425 | 0.275 | -0.279 | 0.898 | 1.25 | 1.09 | 1.1 | 1.1 | -0.37 | -0.828 | -0.45 | -0.246 | -1.09 | -0.0627 | -0.906 | 2.59 |
| TCTTGAAGATCAACAGGAGGTTAAGAAAGATCGA | 0.539 | 1.27 | 0.226 | 1.15 | -0.64 | 1.41 | -0.0399 | 1.64 | 2.92 | 2.51 | 1.18 | 0.0291 | 0.0497 | 0.387 | 0.165 | 0.962 | -0.127 | 1.25 | 0.0716 | 0.816 |
| CTACCAAGGTGAACAAAGTCGTTGATTACTATTC | 0.425 | 0.395 | -0.0192 | 0.749 | -0.488 | 1.01 | 0.314 | 0.548 | 0.192 | 0.308 | 2.31 | 2.45 | 0.74 | 0.992 | 0.58 | 0.262 | 0.0608 | 0.544 | 0.222 | 1.42 |
| AATACAGGGTAATCGTAGGCCAGAGTACGCACAG | 0.175 | 1.34 | -0.0914 | 0.309 | -0.0115 | 0.447 | 1.25 | 0.792 | 0.499 | 0.377 | 2.12 | 2.19 | 0.939 | 0.00215 | -0.0424 | 0.0668 | 0.0801 | 0.578 | 0.101 | 0.525 |
| CCTACCGGGCCAAAGGTCATTGATTCCAATGCTC | 4.82 | 5.29 | 3.7 | 4.97 | 0.797 | 5.89 | 9.76 | 9.09 | 7.65 | 9.83 | 0.996 | 4.7 | -0.596 | -1.68 | 3.08 | 5.32 | 1.52 | 6.45 | 0.836 | 4.35 |
| GTAGCAAGGTGAATAGGTCGTTGATGAGTAGGCG | 0.435 | 0.286 | -0.884 | 0.119 | -1.35 | 2.05 | 0.986 | 1.48 | 0.12 | 0.807 | 1.19 | 1.9 | -0.625 | -1.04 | 0.211 | 0.451 | -0.13 | 1.08 | -0.0167 | 1.74 |
| TCGAGTAGGTTAGTCGCGGCATTCAGCCAACATA | -0.279 | -0.139 | -0.606 | -0.576 | -1.32 | 0.228 | -0.37 | 0.565 | 1.03 | 0.9 | 1.72 | 0.971 | -0.971 | -1.42 | -0.911 | -0.398 | -0.771 | -0.208 | -0.937 | -0.138 |
| GGGACGAGGGCATTCGAGTTGATAGCATGGCGAT | 1.09 | 1.84 | -0.143 | 0.891 | 0.141 | 1.25 | 0.732 | 0.668 | -0.43 | 0.0864 | 1.51 | 1.47 | -0.173 | 0.189 | 0.254 | 3.68 | 1.37 | 1.08 | 0.349 | 2 |
| TTACCTAGGTGAGCTGAGGTCGTTGATCCAACTC | 0.355 | 0.722 | -0.414 | 0.389 | -0.985 | 1.68 | 0.522 | 1.09 | 0.135 | 0.445 | 3.01 | 3.01 | -0.362 | 0.266 | 0.32 | 3.55 | 0.214 | 1.94 | -1.28 | 0.93 |
